According to PubChem BioAssay AID1159580 (chemical genetic matrix, 2015):
Where “and” joins values, the source holds several entries; their conditions need not be identical. Equal values may be shown once. In all, about 5,500 compounds went through this assay and about 2,000 (36%) were called active. Inconclusive results (about 18%) are left out. Cut-off read from the data, not from the text of the source: active = normalized growth mostly below about 0.91 (no sharp cut-off); inconclusive = no clear call, values can overlap the other calls; inactive = mostly above about 0.92. This is one part of the list.

Experiment: chemical genetic growth profiling, strain panel (AID 1159580);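 note: tested at 20 µM; growth read once vehicle control cultures reached saturation at 30 °C; 1 = growth at the plate median or of vehicle wells; lower values mean less growth of the strain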
Settings: S. cerevisiae deletion strains, growth OD

Measured: normalized growth

CN(C)N=Nc1nc[nH]c1C(N)=O
inactive: locus YAL013W, strain DEP1, hits give low values 1.01 | locus YAL021C, strain ccr4, hits give low values 0.968 | locus YAL026C, strain drs2, hits give low values 1 | locus YAL030W, strain snc1, hits give low values 0.976 | locus YBL061C, strain skt5, hits give low values 0.976 | locus YBR009C, strain hhf1, hits give low values 1.02 | locus YBR021W, strain FUR4, hits give low values 1.02 | locus YBR023C, strain chs3, hits give low values 0.982 | locus YBR171W, strain sec66, hits give low values 0.969 | locus YBR229C, strain ROT2, hits give low values 1.01 | locus YBR231C, strain swc5, hits give low values 0.985 | locus YBR279W, strain paf1, hits give low values 0.966 | locus YCL011C, strain gbp2, hits give low values 0.953 | locus YCL016C, strain dcc1, hits give low values 0.957 | locus YCL029C, strain bik1, hits give low values 1 | locus YCL061C, strain MRC1, hits give low values 0.992 | locus YCL069W, strain vba3, hits give low values 0.984 | locus YCR088W, strain abp1, hits give low values 0.968 | locus YDL005C, strain med2, hits give low values 0.965 | locus YDL035C, strain GPR1, hits give low values 1.02 | locus YDL040C, strain nat1, hits give low values 0.979 | locus YDL074C, strain BRE1, hits give low values 1.01 | locus YDL101C, strain DUN1, hits give low values 1.01 | locus YDL134C, strain PPH21, hits give low values 1.02 | locus YDL185W, strain tfp1, hits give low values 0.997 | locus YDL192W, strain arf1, hits give low values 0.996 | locus YDR001C, strain nth1, hits give low values 0.975 | locus YDR069C, strain doa4, hits give low values 0.976 | locus YDR101C, strain arx1, hits give low values 1.01 | locus YDR137W, strain rgp1, hits give low values 0.975 | locus YDR150W, strain NUM1, hits give low values 1.01 | locus YDR159W, strain sac3, hits give low values 1.02 | locus YDR162C, strain NBP2, hits give low values 1.03 | locus YDR195W, strain ref2 1.01 | locus YDR297W, strain sur2, hits give low values 0.966 | locus YDR318W, strain mcm21, hits give low values 1 | locus YDR334W, strain swr1, hits give low values 0.949 | locus YDR335W, strain msn5, hits give low values 0.965 | locus YDR388W, hits give low values 0.992 | locus YDR392W, strain spt3, hits give low values 0.918 | locus YDR502C, strain sam2, hits give low values 1.01 | locus YEL003W, strain gim4, hits give low values 0.977 | locus YEL037C, strain rad23, hits give low values 0.985 | locus YEL061C, strain CIN8 (second series), hits give low values 0.98 | locus YEL061C, strain CIN8, hits give low values 1.01 | locus YER015W, strain faa2, hits give low values 0.981 | locus YER016W, strain bim1, hits give low values 0.98 | locus YER110C, hits give low values 0.995 | locus YER111C, strain swi4, hits give low values 0.987 | locus YER155C, strain BEM2 (second series), hits give low values 0.998 | locus YER155C, strain BEM2, hits give low values 1 | locus YER167W, strain BCK2, hits give low values 1.02 | locus YFR010W, strain ubp6, hits give low values 0.987 | locus YGL078C, strain dbp3, hits give low values 0.999 | locus YGL086W, strain mad1, hits give low values 1.01 | locus YGL167C, strain pmr1, hits give low values 0.981 | locus YGL173C, strain kem1, hits give low values 0.961 | locus YGL227W, strain vid30, hits give low values 0.979 | locus YGL240W, strain doc1, hits give low values 0.951 | locus YGL248W, strain PDE1, hits give low values 1.01 | locus YGL253W, strain hxk2, hits give low values 0.953 | locus YGR078C, strain PAC10, hits give low values 1 | locus YGR135W, strain pre9, hits give low values 1 | locus YGR252W, strain gcn5, hits give low values 1.05 | locus YHR013C, strain ard1, hits give low values 0.965 | locus YHR027C, strain rpn1, hits give low values 0.967 | locus YHR030C, strain SLT2, hits give low values 1.01 | locus YHR079C, strain IRE1 (second series), hits give low values 1 | locus YHR079C, strain IRE1, hits give low values 1.02 | locus YHR094C, strain hxt1, hits give low values 0.999 | locus YHR129C, strain ARP1, hits give low values 1.01 | locus YHR142W, strain chs7, hits give low values 0.926 | locus YHR200W, strain rpn10, hits give low values 1.01 | locus YIL066C, strain RNR3, hits give low values 1.01 | locus YIL073C, strain SPO22, hits give low values 1.02 | locus YIL125W, strain kgd1, hits give low values 0.995 | locus YIR030C, strain dcg1, hits give low values 1.01 | locus YJL092W, strain hpr5, hits give low values 0.984 | locus YJL095W, strain BCK1 (second series), hits give low values 0.966 | locus YJL095W, strain BCK1, hits give low values 1.01 and 1.03 | locus YJL115W, strain asf1, hits give low values 0.968 | locus YJL129C, strain trk1, hits give low values 0.958 | locus YJL134W, strain LCB3, hits give low values 1 | locus YJL154C, strain vps35, hits give low values 0.954 | locus YJL164C, strain tpk1, hits give low values 0.989 | locus YJL166W, strain qcr8, hits give low values 0.936 | locus YJL168C, strain set2, hits give low values 1.01 | locus YJL187C, strain SWE1 (second series), hits give low values 1.02 | locus YJL187C, strain SWE1, hits give low values 0.993 | locus YJR043C, strain POL32, hits give low values 1.03 | locus YJR066W, strain TOR1, hits give low values 1 | locus YJR075W, strain HOC1, hits give low values 1.01 | locus YKL009W, strain mrt4, hits give low values 1 | locus YKL068W, hits give low values 0.997 | locus YKL085W, strain MDH1 (second series), hits give low values 0.999 | locus YKL085W, strain MDH1, hits give low values 0.999 | locus YKL160W, strain elf1, hits give low values 0.931 | locus YKR001C, strain vps1, hits give low values 1 | locus YKR026C, strain gcn3, hits give low values 0.975 | locus YKR091W, strain srl3, hits give low values 0.97 | locus YLL001W, strain dnm1, hits give low values 0.916 | locus YLL026W, hits give low values 0.987 | locus YLL041C, strain sdh2, hits give low values 0.987 | locus YLR027C, strain aat2, hits give low values 0.991 | locus YLR039C, strain RIC1, hits give low values 1.04 | locus YLR058C, strain SHM2, hits give low values 1.02 | locus YLR102C, strain apc9, hits give low values 0.999 | locus YLR113W, strain HOG1, hits give low values 1.06 | locus YLR221C, strain rsa3, hits give low values 0.956 | locus YLR258W, strain gsy2, hits give low values 0.979 | locus YLR262C, strain YPT6 (second series), hits give low values 0.97 | locus YLR262C, strain YPT6, hits give low values 1.02 | locus YLR268W, strain sec22, hits give low values 1.01 | locus YLR320W, strain mms22, hits give low values 0.941 | locus YLR330W, strain CHS5, hits give low values 1.01 | locus YLR342W, strain FKS1 (second series), hits give low values 1.01 | locus YLR342W, strain FKS1, hits give low values 0.974 | locus YLR357W, strain rsc2, hits give low values 0.965 | locus YLR370C, strain arc18, hits give low values 0.973 | locus YLR371W, strain rom2, hits give low values 1 | locus YLR384C, strain iki3, hits give low values 0.985 | locus YLR418C, strain cdc73, hits give low values 1.03 | locus YML016C, strain PPZ1, hits give low values 1.01 | locus YML032C, strain rad52, hits give low values 0.993 | locus YML120C, strain ndi1, hits give low values 0.925 | locus YML124C, strain tub3, hits give low values 1 | locus YMR058W, strain fet3, hits give low values 0.979 | locus YMR078C, strain ctf18, hits give low values 0.999 | locus YMR125W, strain sto1, hits give low values 0.935 | locus YMR129W, hits give low values 0.992 | locus YMR205C, strain PFK2, hits give low values 0.927 | locus YMR223W, strain ubp8, hits give low values 0.988 | locus YMR231W, strain pep5, hits give low values 0.993 | locus YMR263W, strain SAP30, hits give low values 1.02 | locus YMR307W, strain GAS1, hits give low values 1.07 | locus YNL067W, strain RPL9B, hits give low values 1.01 | locus YNL071W, strain lat1, hits give low values 0.986 | locus YNL153C, strain GIM3, hits give low values 1 | locus YNL183C, strain NPR1, hits give low values 0.986 | locus YNL209W, strain ssb2, hits give low values 0.976 | locus YNL233W, strain BNI4, hits give low values 1 | locus YNL248C, strain rpa49, hits give low values 0.968 | locus YNL250W, strain rad50, hits give low values 0.979 | locus YNL271C, strain bni1, hits give low values 0.995 | locus YNL298W, strain CLA4, hits give low values 0.999 | locus YNL307C, strain MCK1, hits give low values 0.996 | locus YNL322C, strain KRE1 (second series), hits give low values 0.974 | locus YNL322C, strain KRE1, hits give low values 1.01 | locus YNR049C, strain mso1, hits give low values 0.967 | locus YNR052C, strain pop2, hits give low values 1 | locus YOL006C, strain TOP1, hits give low values 1.06 | locus YOL012C, strain htz1 0.752 | locus YOL147C, strain pex11, hits give low values 0.998 | locus YOR001W, strain rrp6, hits give low values 1.01 | locus YOR061W, strain CKA2, hits give low values 1.01 | locus YOR069W, strain VPS5, hits give low values 1 | locus YOR070C, strain gyp1, hits give low values 0.993 | locus YOR080W, strain dia2, hits give low values 0.973 | locus YOR083W, strain WHI5, hits give low values 0.936 | locus YOR106W, strain vam3, hits give low values 0.932 | locus YOR136W, strain idh2, hits give low values 1.01 | locus YOR144C, strain elg1, hits give low values 1.01 | locus YOR184W, strain ser1, hits give low values 1.01 | locus YOR231W, strain MKK1, hits give low values 1.02 | locus YOR265W, strain rbl2, hits give low values 0.977 | locus YOR270C, strain vph1, hits give low values 0.988 | locus YOR290C, strain snf2, hits give low values 0.943 | locus YOR316C, strain cot1, hits give low values 0.997 | locus YPL051W, strain arl3, hits give low values 0.973 | locus YPL055C, strain LGE1, hits give low values 1.02 | locus YPL078C, strain atp4, hits give low values 0.928 | locus YPL106C, strain sse1, hits give low values 0.942 | locus YPL240C, strain hsp82, hits give low values 1 | locus YPL241C, strain CIN2, hits give low values 1.01 | locus YPL256C, strain CLN2, hits give low values 1.04 | locus YPR119W, strain clb2, hits give low values 0.995 | locus YPR141C, strain kar3, hits give low values 0.987 | locus YPR163C, strain tif3, hits give low values 1 | locus YPR167C, strain met16, hits give low values 1 | strain wtn01, hits give low values 0.995
